Source: PubChem (National Center for Advancing Translational Sciences (NCATS))
IL1B secr inh: blocks inflammasome-driven IL-1 beta release; THP-1 LPS/ATP IL-1B secretion, AlphaLISA, 16 h; active compounds read low; activity change, % at 57.5 µM; hit rate 4.7% among 360,000; AID 743279; in the data active means activity change below about -50%; inconclusive means mostly about -30% to -49%
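THP-1 cells pretreated 1 hr with compounds (up to 57.5 uM final), then stimulated with LPS (250 ng/mL final) plus ATP (1.25 mM final); secreted IL-1B measured by AlphaLISA after 16 hr, decreased signal indicating inhibition.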
LDHA block: blocks human lactate dehydrogenase A. hit rate 0.15% among 480,000. P00338. activity change, % (values are at about 110 or 230 µM). purified LDHA, NADH/diaphorase-resazurin fluorescence; active compounds read low; in the data active means activity change below about -30%; inconclusive means mostly about -25% to -30%
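Enzyme activity of human lactate dehydrogenase 5 (2 nM; 0.06 mM NADH, 0.2 mM pyruvate, 5 min, RT) is measured via a resazurin/diaphorase fluorescence readout of residual NADH.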
TDP1 cell noCPT: qHTS for Inhibitors of human tyrosyl-DNA phosphodiesterase 1 (TDP1): qHTS in cells in absence of CPT; Potency, µM (series often up to 46.2 µM), actives largely listed as inhibitors; AID 686978, 2013; hit rate 15% among 420,000; DT40 Tdp1-/- hTDP1 cells, no CPT, ATP luminescence, 48 h; further: nearly all actives have a fitted effect of over 55% in size
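Chicken DT40 Tdp1-/- cells stably complemented with human TDP1 were seeded at 400 cells/well with DMSO in place of 20 nM camptothecin. After compound pinning, cells grew at least 48 hr at 37 °C; viability read by CellTiter-Glo luminescence.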
TDP1 cell CPT: growth inhibition of DT40 Tdp1-/-;hTDP1 cells with camptothecin (screen for TDP1 inhibitors). chicken DT40 Tdp1-/-;hTDP1 cells + 20 nM CPT, ATP luminescence, 48 h. Potency, µM (series often up to 46.2 µM), most hits filed as inhibitors. hit rate 12% among 420,000. AID 686979; further: nearly all actives have a fitted effect of over 55% in size
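Chicken DT40 Tdp1-/- cells stably complemented with human TDP1 were seeded at 400 cells/well in medium containing 20 nM camptothecin, exposed to pin-transferred compounds, and grown at 37 °C for at least 48 hr. Viability was read as ATP luminescence.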
VP16 counter: Gal4-VP16 reporter inhibition counter-screen. Drosophila S2 Gal4-VP16 UAS-luciferase, luminescence, 20 h. Potency, µM (titrated, usually from 53.6 µM), usual class: inhibitors. hit rate 3.5% among 310,000. AID 2546;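 further: Gal4-VP16 expression switched on by copper sulfate through the metallothionein promoter; nearly all actives have a fitted effect of over 50% in size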
RORg inh: inhibitors of mouse ROR gamma transcriptional activity. Drosophila S2 Gal4-RORgamma UAS-luciferase reporter, 20 h. Potency, µM (series often up to 53.6 µM), most hits filed as inhibitors. hit rate 5.4% among 310,000. AID 2551; further: nearly all actives have a fitted effect of over 60% in size
Target sequence (P51450 whole entry, looked up, the tested form may be a part): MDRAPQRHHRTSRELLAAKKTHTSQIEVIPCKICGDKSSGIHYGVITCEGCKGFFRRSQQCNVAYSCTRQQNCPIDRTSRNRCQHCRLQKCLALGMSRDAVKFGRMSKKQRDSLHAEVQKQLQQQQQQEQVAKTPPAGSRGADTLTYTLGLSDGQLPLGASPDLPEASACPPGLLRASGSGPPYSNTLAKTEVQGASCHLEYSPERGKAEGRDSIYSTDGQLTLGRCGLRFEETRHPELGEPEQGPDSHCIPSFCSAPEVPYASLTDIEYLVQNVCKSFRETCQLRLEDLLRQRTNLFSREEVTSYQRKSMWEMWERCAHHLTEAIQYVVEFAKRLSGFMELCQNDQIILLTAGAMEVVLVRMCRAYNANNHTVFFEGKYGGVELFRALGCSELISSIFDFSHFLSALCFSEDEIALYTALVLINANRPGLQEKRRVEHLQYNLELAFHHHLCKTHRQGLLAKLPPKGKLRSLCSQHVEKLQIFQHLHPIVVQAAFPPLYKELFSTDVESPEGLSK
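Stably transfected Drosophila Schneider cells are the test system, with ROR gamma fused to Gal4 and luciferase under UAS control; luminescence is read after 20 hr of 700 uM copper sulfate induction at ambient temperature.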
Numbers stand for hits; 0 = inactive; ? = inconclusive; - = no result given. This is a sample that favours compounds with a hit; in the whole collection about 18% have one here. Unless noted, the call rests on the fitted dose curve; in most records, active means well fitted curve in the direction sought with a large enough effect; inconclusive means small, poorly fitted or top-dose-only effect, or another doubt; inactive means no such curve, though single readings can be large; an effect the other way counts as inactive or inconclusive.

SMILES	IL1B secr inh	LDHA block	TDP1 cell noCPT	TDP1 cell CPT	VP16 counter	RORg inh
CC(O)CNc1ncnc2nc[nH]c12 (stereo unspecified)	0	0	0	0	0	0
Cc1ccc(OCn2ccc(C(=O)NCc3c(C)nn(C)c3C)n2)c(C)c1	-	0	-	-	-	-
CC(C)=CCC/C(C)=C/C=N/NC(=O)Nc1ccccc1	-	0	-	-	-	-
O=c1ccc2ccccc2c2ccccc12	-115	0	2.6µM	2.9µM	-	-
CC(=NNC(=S)Nc1cccc(Cl)c1)c1ccccn1	-88	0	0.021µM	0.082µM	-	-
CCN(Cc1nc2ccccc2c(=O)[nH]1)Cc1nc2cc(OC)c(OC)cc2c(=O)[nH]1	0	0	?	0	2.24µM	1.26µM
N#C/C(=C/c1ccc(O)cc1)C(=O)NCc1ccc(Cl)cc1	-65.3	0	0	0	0	0
COc1ccc(NC(=O)CSc2ccc(-c3sc(C)nc3C)nn2)cc1	0	0	?	0	0	0
O=C(NC1CCCC1)c1cccc(I)c1	-	0	-	-	-	-
O=C(c1ccncc1)N1CCN(C(=O)c2ccncc2)CC1	0	0	0	0	0	?
COC(=O)C1=C(C)NC(=O)NC1c1cn(-c2ccccc2)nc1-c1ccc(OC)c(Br)c1 (stereo unspecified)	-	0	?	0	-	-
Cc1ccc(-c2cnc(CCC(=O)NCc3ccccc3F)o2)cc1C	-	0	-	-	-	-
COc1ccc([C@H]2/C=C\CN(C(=O)c3ccc(C)cc3)[C@@H](C)C(=O)N2Cc2ccc(F)cc2)cc1	0	0	21µM	?	-	-
Cc1c(C(=O)N(Cc2ccc(Cl)cc2)C2CCS(=O)(=O)C2)oc2ccc(Br)cc12 (stereo unspecified)	-	0	-	-	-	-
COc1ccc(C(=O)Nc2nnc(C3=COCCO3)o2)cc1OC	0	0	0	0	1.8µM	1.6µM
COc1ccc(S(=O)(=O)Nc2ccc3c(c2)C(=O)N([C@H](C)CO)C[C@H](C)[C@@H](CN(C)S(=O)(=O)c2ccccc2)O3)cc1	0	0	?	21µM	-	-
O=C(CSc1nc2nn(-c3ccccc3)c(=O)c-2c2n1CCCCC2)NCCCc1ccccc1	-60	0	0	0	0	0
Cc1cccnc1C(NC(=O)C1CCN(Cc2cn(C)c3ccccc23)CC1)c1ccc(Cl)cc1 (stereo unspecified)	?	0	4.61µM	4.61µM	-	-
Cc1cc(Nc2cccc(Cl)c2)nc2ccc(NC(=O)C3CCC(C)CC3)cc12 (stereo unspecified)	-	0	-	-	-	-
Cc1cc(O)c2c(C)c(CC(=O)NCCc3cccc(F)c3)c(=O)oc2c1	-	0	-	-	-	-
COc1cccc(/C=C/c2nc(C#N)c(N3CCN(Cc4ccccc4)CC3)o2)c1	-	0	-	-	-	-
CCOc1ccccc1C(=O)Nc1ccc2nc3n(c(=O)c2c1)CCCCC3	0	0	2.6µM	?	0	0
CCCCN1C2=NCCCN2c2cc(C)c(C)cc21	0	0	23µM	18µM	0	0
COc1ccc(CCn2c(N)c(C(=O)NCc3ccco3)c3nc4ccccc4nc32)cc1OC	0	0	16.4µM	23.1µM	0	0
COCCSc1ccccc1C(=O)N1CCC(Cc2ccccc2)CC1	-54	0	0	?	0	0
SMILES	IL1B secr inh	LDHA block	TDP1 cell noCPT	TDP1 cell CPT	VP16 counter	RORg inh
O=C(NC(=S)Nc1ccc(N2CCOCC2)cc1)c1cccc([N+](=O)[O-])c1	0	0	0	0	2.82µM	2.24µM
c1ccc(CCNc2ncnc3scc(C4COc5ccccc5O4)c23)cc1 (stereo unspecified)	0	0	18.4µM	?	0	0
Cc1ccc(C(=O)COC(=O)c2cc(Cl)nc3ccccc23)cc1C	0	0	0	0	0	0
CCn1c(=O)c(C(=O)NNC(=O)c2cccc(Cl)c2)c(O)c2ccccc21	0	0	?	23.1µM	?	?
Cc1ccc2nc(-c3ccc(NC(=O)c4ccccc4S(C)(=O)=O)cc3)sc2c1	-	0	8.2µM	?	-	-
CN1/C(=C\C(=O)C[n+]2cccc(Br)c2)C(C)(C)c2ccccc21	0	0	5.8µM	4.6µM	13µM	0
Cc1ccc2nc(COc3ccc(F)cc3)[nH]c2c1	-	0	-	-	-	-
Nc1nccnc1C(=O)Nc1ccc2ccccc2n1	-	0	-	-	-	-
CC1=C(C(=O)N(C)C)CC(CC(=O)NC(c2ccccc2)c2ccccc2)C(=O)N1Cc1ccccc1 (stereo unspecified)	0	0	0	0	-	-
Cc1ccc(CC(=O)NC2CCC(C)CC2)cc1C (stereo unspecified)	-	0	-	-	-	-
Cc1ccc(NC(=O)c2cc3c(s2)CCCCC3)c(C)c1	-	0	-	-	-	-
COc1ccc(/C=C/c2nc(C#N)c(NCCN3CCOCC3)o2)cc1OC	-	0	-	-	-	-
CCOC(=O)C1CCCN(S(=O)(=O)CCNC(=O)c2cccc(OC)c2)C1 (stereo unspecified)	-68.2	0	0	0	-	-
O=S(=O)(c1ccc(-c2csc(Nc3ccc(F)cc3)n2)cc1)N1CCCC1	0	0	12µM	12µM	0	?
Cc1cccc(-c2ocnc2C(=O)Nc2ccc(C)c(C)c2)c1	-	0	-	-	-	-
CN(C)S(=O)(=O)c1ccc(Cl)c(NC(=O)COC(=O)c2nn(C)c(=O)c3ccccc23)c1	-	0	-	-	-	-
COC(=O)N1C(=O)[C@@](c2ccc(OC)cc2)(C(C)C)N1C(=O)OC	-101.4	0	?	?	0	0
CC(=O)c1ccc(NC2=C(N3CCOCC3)C(=O)c3ccccc3C2=O)cc1	-76	0	21µM	23µM	0	0
CC(NC/C=C/c1ccccc1)c1ccccc1 (stereo unspecified)	-	0	-	-	-	-
COc1ncc2nc(CCc3ccccc3)c(=O)n(Cc3ccc(F)cc3)c2n1	-	-	23.1µM	?	0	0
Cc1cc(N)ccc1[N+](=O)[O-]	-	0	-	-	-	-
